Each structure is given as a SMILES string. The campaign covered roughly 1,600 compounds. About 1,300 (81%) were called active. No rule for the calls is given here. So high a share suggests a set chosen from earlier hits. Only a sample is shown. Potency and affinity values are given separately.

Our source for the activity change, negative = inhibition values is PubChem BioAssay AID624133 (Broad Institute, 2012).

The test in a line: non-specific 3'UTR reporter inhibition in Clone20-Shn3RL – cell-based, Renilla luciferase, cherry-picked, counter-screen for Shn3 inhibitor project, dose response (AID 624133).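 Also: 0% = neutral control wells and -100% = positive control wells.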 The settings on record: Clone20-Shn3RL cells, Renilla luciferase luminescence, 24 h; at 35 µM (top of the series) unless noted.
Take `Cc1ccc(C)c(N2CCN(S(=O)(=O)c3ccc4[nH]c(=O)ccc4c3)CC2)c1`: the activity change, negative = inhibition stood at 4.54%.

Regarding `CC1(Cc2ccc(OC(F)(F)F)cc2)C(=O)Nc2c(Cl)ccc(Cl)c21` (centres undefined), the activity change, negative = inhibition came to 30%.

Take `Cc1csc(=O)n1CC(=O)OCC(=O)c1c(N)n(C)c(=O)n(C)c1=O`: the activity change, negative = inhibition was 10%.

For the compound `COc1ccc(CC(=O)Nc2ccncc2Cl)cc1`, the activity change, negative = inhibition is -54.2%.

For `O=[N+]([O-])c1cccc(S(=O)(=O)NCc2ccncc2)c1`, the activity change, negative = inhibition came to 14.3%.

For `NS(=O)(=O)c1ccc(CNC(=S)NC(=O)c2ccco2)cc1`, the activity change, negative = inhibition came out at 40.3%.

`c1ccc(-c2noc(-c3ccc4ccccc4c3)n2)nc1`: the activity change, negative = inhibition is -2.38%.

Regarding `Cc1ccc(-c2nc(-c3ccccn3)no2)cc1`, the activity change, negative = inhibition is -90.9%.

With `CCOC(=O)c1c(NC(=O)c2nn(CC)cc2Br)sc(C)c1C`, the activity change, negative = inhibition was found to be 16.7%.

Regarding `CN(C)c1ccc(/C=C/c2ccc3ccccc3n2)cc1`, the activity change, negative = inhibition worked out at 117%.

Turning to `Fc1ccccc1N1CCN(Cc2nc(-c3ccccc3)no2)CC1`, the activity change, negative = inhibition is -87.1%.

For the compound `O=C(Nc1ccc([N+](=O)[O-])cc1)C(=O)Nc1cccc(C(=O)O)c1`, the activity change, negative = inhibition stood at 43.3%.

Regarding `COc1ccc(NS(=O)(=O)c2ccc(-c3cnc(C4CC4)o3)cc2)cc1OC`, the activity change, negative = inhibition was 40%.

Regarding `Cc1oc(=O)c(NC(=O)c2ccc(Cl)cc2)cc1C(=O)c1ccccc1`, the activity change, negative = inhibition was -75%.

On to `O=C(CN1C(=O)c2ccccc2S1(=O)=O)c1ccc2c(c1)OCCCO2`, for which the activity change, negative = inhibition was -16.7%.

Turning to `O=C(CN1C(=O)c2ccccc2S1(=O)=O)c1ccc(Cl)cc1Cl`, the activity change, negative = inhibition was -103%.

In the case of `CC1CCN(C(=O)c2ccc(N3C(=O)C4CCC(C)CC4C3=O)cc2)CC1` (centres undefined), the activity change, negative = inhibition is 27.8%.

For `CCN(CC)C(=O)[C@H]1C[C@H](CC(=O)NC/C=C(\C)CCC=C(C)C)C(=O)N2CCc3c([nH]c4cc(CCC(=O)N(C)C)ccc34)[C@]12C`, the activity change, negative = inhibition is -16.7%.

In the case of `O=C(Nc1nc(-c2ccccc2)cs1)C1CCCCN1S(=O)(=O)c1ccccc1` (centres undefined), the activity change, negative = inhibition was -104%.

For `COc1ccc(C(=O)NNC(=O)c2cccc(S(=O)(=O)N3CCOCC3)c2)cc1`, the activity change, negative = inhibition came to 19.6%.

For the compound `O=C(O)C1(Nc2ccccc2Cl)CCCC1`, the activity change, negative = inhibition is -15%.

For `Cc1cc(C(=O)Cn2cnc3cc(F)ccc3c2=O)c(C)n1C1CC1`, the activity change, negative = inhibition was -16.7%.

For the compound `Cc1ccc(C(=O)Nc2ccc3c(c2)C(=O)N(CC2CCCO2)C3=O)cc1` (centres undefined), the activity change, negative = inhibition worked out at 80%.

`CC(C)NCC(O)COc1cccc2ccccc12` (centres undefined): the activity change, negative = inhibition was -29%.

Take `COc1ccc(S(=O)(=O)N2CCOCC2)cc1NC(=O)COC(=O)CC1CC2CCC1C2` (centres undefined): the activity change, negative = inhibition turned out to be 50%.

As for `COc1cc(NS(=O)(=O)c2ccc(C)cc2C)cc(OC)c1OC`, the activity change, negative = inhibition was -27.3%.

Turning to `CCCC(c1nnnn1Cc1ccc(OC)cc1)N1CCN(c2ccccc2)CC1` (centres undefined), the activity change, negative = inhibition is 117%.

Turning to `C=CCOC(=O)C1=C(C)N=C2SCCC(=O)N2C1c1cccs1` (centres undefined), the activity change, negative = inhibition is -29.2%.

For the compound `CCO[C@@H]1OC(C(=O)NC2CC2)=C[C@H](c2coc3ccccc3c2=O)[C@H]1CCCO`, the activity change, negative = inhibition stood at 120%.

With `Cc1ccc(S(=O)(=O)N2CCCCC2)cc1NS(=O)(=O)c1ccccc1F`, the activity change, negative = inhibition was determined as 200%.

In the case of `COc1ccccc1C(=O)Nc1nc2ccccc2[nH]1`, the activity change, negative = inhibition was 43.3%.

In the case of `CN(C)c1ccc(/C=C/c2nc3ccccc3s2)cc1`, the activity change, negative = inhibition came to 27.8%.

For the compound `COc1ccc(N(C)C(=O)c2ccc3snnc3c2)cc1`, the activity change, negative = inhibition was -52.1%.

With `O=C1CCc2cccc(O)c2N1`, the activity change, negative = inhibition is -23.2%.

Consider `Cc1c(CCOC(=O)CC23CC4CC(CC(C4)C2)C3)sc[n+]1CC(=O)c1ccc(Br)cc1`, for which the activity change, negative = inhibition is -59.3%.

In the case of `CN(C)CCN1C(=O)c2cccc3cc([N+](=O)[O-])cc(c23)C1=O`, the activity change, negative = inhibition came out at 310%.

On to `CSc1cccc(NC(=O)N2CCCC(CNS(=O)(=O)Cc3ccccc3)C2)c1` (centres undefined), for which the activity change, negative = inhibition stood at 62.5%.

Regarding `CCN(CC)c1ccc2c(c1)oc(=O)c1c(Cl)cc(=O)oc12`, the activity change, negative = inhibition was -33.3%.

For `Cc1cccc(N2CCN(C(=S)Nc3ccc4nc(N5CCN(C)CC5)cc(C)c4c3)CC2)c1C`, the activity change, negative = inhibition is 22.7%.

For the compound `O=c1c2ccccc2c(C=Nc2ccccc2O)c(O)n1-c1nccs1`, the activity change, negative = inhibition was -2.5%.

Regarding `Cc1ccc(-c2cn3cc(C)ccc3n2)cc1`, the activity change, negative = inhibition is 10%.

`CC(C)CC(NC(=O)c1ccc(Cl)cc1)C(=O)OCC(=O)c1ccc2c(c1)NC(=O)CO2` (centres undefined): the activity change, negative = inhibition was -16.7%.

`CN1CCN(c2ccc(-c3ccc4ccccc4n3)cc2)CC1`: the activity change, negative = inhibition was -31.9%.

For the compound `CC(C)(C)n1nnnc1C(c1cccs1)N1CCCC2(CCCCC2)C1` (centres undefined), the activity change, negative = inhibition came to 54.2%.

In the case of `O=C(CSc1nc(C(F)(F)F)cc(=O)[nH]1)N1CCCC1`, the activity change, negative = inhibition amounted to 231%.

In the case of `CC(=O)N(CCc1ccccc1)c1ccc2c(c1)C1CC2CCN1C(=O)OCc1ccccc1` (centres undefined), the activity change, negative = inhibition was -90.9%.

As for `COc1ccc(NS(=O)(=O)c2ccc(N3CCOCC3)c(N)c2)cc1`, the activity change, negative = inhibition is -21.1%.

With `COc1ccc(NS(=O)(=O)c2cccc(NC(=O)c3ccc(S(=O)(=O)N4CCCCCC4)cc3)c2)cc1`, the activity change, negative = inhibition is 11.9%.

Turning to `C=CCn1c(C)cc(C2=NNC(=NCC)SC2)c1C`, the activity change, negative = inhibition was -16.7%.

With `NC(=O)NC(CC(=O)NCCc1ccccn1)c1ccccc1Cl` (centres undefined), the activity change, negative = inhibition is -110%.

As to `S=c1[nH]nc(COc2cccc3ccccc23)n1Cc1ccccc1`, the activity change, negative = inhibition was -87.5%.

In the case of `CC(C)(C)C(=O)Nc1ccc(NC(=O)c2ccco2)nc1`, the activity change, negative = inhibition amounted to 8.33%.

As for `CCOC(=O)C1=C(C)N(CCCC(=O)O)C(=O)NC1c1ccc2ccccc2c1` (centres undefined), the activity change, negative = inhibition was -30%.

Take `Cc1ccc(C(=O)N2CCN(C)CC2)cc1S(=O)(=O)N1CCCCCC1`: the activity change, negative = inhibition came out at 65.3%.

Consider `CCN(CC)C(=S)Sc1c(-c2ccccc2)c2cc(Cl)ccc2[nH]c1=O`, for which the activity change, negative = inhibition worked out at 16.7%.

Regarding `CC(C)(C)C(=O)Nc1cc2nn(-c3ccccc3)nc2cc1Cl`, the activity change, negative = inhibition came to 52.1%.

For `COc1ccc(OC)c(NC(=O)COC(=O)c2c3c(nc4ccccc24)CCCC3)c1`, the activity change, negative = inhibition is 40%.

Take `COc1cc(Nc2nc(-c3ccccc3)c3cc(C)ccc3n2)cc(OC)c1OC`: the activity change, negative = inhibition amounted to 16.7%.

For the compound `Cc1ccc(S(=O)(=O)N2CCC3(CC2)OCCN3S(=O)(=O)c2c(C)cc(C)cc2C)cc1`, the activity change, negative = inhibition was -13.6%.

For the compound `O=C(CSc1nc2[nH]ncc2c(=O)[nH]1)Nc1ccccc1C(F)(F)F`, the activity change, negative = inhibition was -108%.

`Cc1csc(=O)n1CCC(=O)N(C)Cc1c(F)cccc1Cl`: the activity change, negative = inhibition came out at 75%.

For the compound `CN(C)c1ncnc2c1C(c1ccccc1)C(C)(C)O2` (centres undefined), the activity change, negative = inhibition is -22.2%.

Take `O=C(OCc1ccccc1)N(CCCCN(CCCNCc1ccccc1)C(=O)OCc1ccccc1)CCCNCc1ccccc1`: the activity change, negative = inhibition turned out to be 20%.

`COc1ccc(-c2noc(CCCCC(=O)N3CCN(c4cc(C)ccc4C)CC3)n2)cc1`: the activity change, negative = inhibition is -30%.

In the case of `C=CC[C@H](CC(=O)N(CCO)Cc1ccccc1)C(=O)NC[C@H](OC(=O)[C@@H](CC=C)Cc1ccc(F)cc1)c1ccccc1`, the activity change, negative = inhibition was -75%.

For the compound `CCS(=O)(=O)c1ccc2oc(SCC(=O)N3CCCCC3)nc2c1`, the activity change, negative = inhibition is 35%.

On to `CSc1nc(N2CCN(Cc3ccc4c(c3)OCO4)CC2)c2ccccc2n1`, for which the activity change, negative = inhibition was -16.7%.

Turning to `Cc1ccc(NC(=O)c2oc3ccccc3c2COC(C)C)cc1S(=O)(=O)N1CCOCC1`, the activity change, negative = inhibition worked out at 25%.

For the compound `Cc1ccc(CNC(=O)CSc2c3c(nc4ccc(Cl)cc24)CCCC3)o1`, the activity change, negative = inhibition is 106%.

As to `O=C(CSc1nc2c(c(=O)n1-c1ccc(Br)cc1)SCC2)NCc1ccco1`, the activity change, negative = inhibition was 29.2%.

For the compound `CC(C)c1c(O)c2c(n(-c3ccccc3)c1=O)CCCC2`, the activity change, negative = inhibition is -21.1%.

For `O=C(Nc1cccc(S(=O)(=O)NC2=NCCC2)c1)C1CC(=O)N(c2ccc3c(c2)OCCO3)C1` (centres undefined), the activity change, negative = inhibition is -66.7%.

For `C[C@@H]1CC=C[C@H]2[C@H]1C(=O)N(Cc1ccccc1)[C@H]2c1cccc([N+](=O)[O-])c1`, the activity change, negative = inhibition was found to be 162%.

With `COc1cc(NC(=O)c2cc3c(Cl)nc4ccccc4c3s2)cc(OC)c1OC`, the activity change, negative = inhibition turned out to be 60%.

On to `O=C(Nc1ccc(Cl)c(Cl)c1)c1cccc(S(=O)(=O)NCc2cccnc2)c1`, for which the activity change, negative = inhibition is -10%.

In the case of `Cc1ccc(NC(=O)C2CCC(C(C)(C)C)CC2)cc1S(=O)(=O)N1CCOCC1` (centres undefined), the activity change, negative = inhibition is -100%.

Take `O=C(NNc1ccccc1)C(=O)NNS(=O)(=O)c1ccc(CCCl)cc1`: the activity change, negative = inhibition is 90%.

With `CCCc1nc2c(=O)n(C)c(=O)nc-2n(C)n1`, the activity change, negative = inhibition came out at 71.8%.

With `COc1ccc(CNC(=O)C(C)n2ccc3cc(S(=O)(=O)N4CCCCCC4)ccc32)cc1` (centres undefined), the activity change, negative = inhibition came to 12.2%.
